Bioassay records deposited in PubChem by ICCB-Longwood Screening Facility, Harvard Medical School.
VACV E9 pol inh – inhibitors of vaccinia virus processive DNA synthesis (E9 polymerase) | in vitro processive DNA synthesis, absorbance read-out; stronger effect = lower value | normalized absorbance, % (test concentration not listed) | AID 493162 | 46,000 tested, 0.94% active; in the data active = normalized absorbance mostly below about 85%, no sharp cut-off; inactive = mostly above about 86%
Active calls of the source: *; ! = not active in a repeat. The entries come from a sample that favours hits as a whole.

SMILES	VACV E9 pol inh
COc1ccc2c(c1)oc(=O)c1ccccc12	91.6
CC[C@@]1(COC)C2[C@@H](OC)C[C@]3(OC(C)=O)C4C(C[C@](O)([C@@H](OC)C[C@@H]3O)[C@@H]4OC(=O)c3ccccc3)[C@]2(C(C)C)[C@@H](OC)C[C@H]1O (stereo not given in full)	100.2
CN(C(=O)c1ccc2c(Cl)c3c(nc2c1)CCC3)c1ccccc1Cl	103.3
COC(=O)CSC1=C(C#N)C(=O)NC(/C=C/c2ccccc2)S1 (stereo not given)	93.8
CC(C)N1CCN(C(=O)c2ccco2)CC1	104.7
O=C(COc1ccccc1)N1CCCC2CCCCC21 (stereo not given)	100.4
Cc1c(CC(=O)O)c(=O)oc2c(C)c3occ(-c4ccc(Br)cc4)c3cc12	65.0*
CN(C)c1ccc(/C=C2\SC(=O)NC2=O)cc1	102.3
COc1ccc(CCN2CC(O)=C(c3nc4ccccc4s3)C2=N)cc1OC	94.3
COC(=O)c1c2c(n3ccccc13)C(=O)c1ccccc1C2=O	61.8*
CNC(=S)c1sc2ccccc2c1C	96.3
NC(N)=NC(=O)c1nc(Cl)c(N)nc1N	62.6*!
Cn1cnc(S(=O)(=O)N(Cc2ccccc2)Cc2ccccc2N2CCC(C(=O)O)CC2)c1	93.1
N#CSCC(=O)n1c2ccccc2c2ccccc21	99.8
Cc1cc(Oc2cc(C#N)c3ccccc3n2)ccc1Cl	100.2
CN(C)/C=C/C(=O)c1ccc2c(c1)CCO2	98.2
CN(C)CCOC(=O)c1ccc2[nH]c3c(c2c1)CSCC3	57.5*
Cc1ccc(C(O)C(=O)c2ccccc2)o1 (stereo not given)	95.2
COc1ccc(C(=O)N2CCc3cc(OC)c(OC)cc3C2C)cc1 (stereo not given)	90.6
COC(=O)C(N=Cc1ccccc1)c1ccccc1 (stereo not given)	104.7
COC(=O)c1ccc(CN2CCN(c3ccccc3OC)CC2)cc1	99.8
CC(=O)NCc1ccc(C2CCCCC2)cc1	103.8
CN1CCCC(OC(=O)c2cccnc2Cl)C1 (stereo not given)	102.0
Cc1nn2c(c1-c1cccc(Cl)c1)NCN(Cc1ccc(Cl)cc1)C2	95.1
COc1cc2nc(N3CCN(C(=O)c4ccco4)CC3)nc(N)c2cc1OC	85.0*!
SMILES	VACV E9 pol inh
O=C(O)c1ccccc1NCCc1ccc(F)cc1	90.3
Cc1ccc2c(Sc3ccc(Cl)cc3)c(C(=O)O)[nH]c2c1	56.7*
O=C(OCC(=O)N1CCCC1)c1ccc(Cl)c(Cl)c1	97.7
O=S1(=O)CCC(N=Cc2ccc(-c3cccc(C(F)(F)F)c3)o2)C1 (stereo not given)	97.8
Cc1c(C(=O)/C=C/N(C)C)nnn1-c1ccccc1	96.4
O=C(O)c1oc2ccccc2c1COc1ccccc1	71.6*
O=C(O)CCCc1ccc2ccc3cccc4ccc1c2c34	79.8*
Cc1ccnc(NC(=O)c2cc(-c3ccc(C)c(C)c3)n[nH]2)c1	92.4
CCN1C(=O)/C(=C/c2ccccc2O)SC1=S	98.8
O=C(COc1ccccc1C(=O)O)NCCN1CCOCC1	100.4
CCCN(CCC)C(=O)c1c[nH]c2ccc(S(=O)(=O)Nc3ccc(CC)cc3)cc2c1=O	97.9
O=C(O)CNC(=S)N(Cc1ccccc1)Cc1cccs1	88.5
Oc1ccc(Br)cc1C=NCCC1=CCCCC1	100.5
CC(=O)Nc1ccc2c(c1)C1C=CCC1C(c1cccc(Cl)c1Cl)N2 (stereo not given)	99.6
CCN(CC)C(=O)/C=C/c1ccc(-c2cc(Cl)ccc2Cl)o1	112.3
Cc1cccc(NC(=O)C2CC(=O)N(c3ccccc3)C2)n1 (stereo not given)	89.0
COc1cccc2sc(NC(=O)c3ccccc3Cl)nc12	106.8
Cc1cccc(CN2C(=O)c3ccccc3Sc3ccc(C(=O)NC(C)C)cc32)c1	90.2
O=C1OC(c2ccccc2)OC(=O)C1=C/C=C/c1ccccc1 (stereo not given)	100.0
O=C1C2=C(c3ccccc3)c3cc(F)ccc3C2Sc2ccccc21 (stereo not given)	94.0
COc1cccc(/C(O)=C/c2nc3ccc(C(=O)Nc4cccc(C)c4)cc3[nH]c2=O)c1	79.1
COC(=O)c1ccc(CSC(=N)N)cc1	80.9*
CCN1/C(=C/c2ccc3ccccc3[n+]2CC)Sc2cc(NC(C)=O)ccc21	39.2*
Cc1ccc(C=Nc2cccc(Cl)c2)cc1	100.9
Nc1c2c(nc3ccccc13)N(C1CCCCC1)CC2	87.4*
SMILES	VACV E9 pol inh
CCOC(=O)[C@@H]1Nc2ccc(C(=O)O)cc2[C@@H]2C=CC[C@H]12	55.9*
CCCOc1cccc(C(=O)Nc2nnn(C)n2)c1	104.1
CCC(Sc1ccc2nnc(-c3ccccc3)n2n1)C(=O)OC (stereo not given)	95.1
O=C1NC(=Nc2cccc(C(=O)O)c2)S/C1=C/c1ccc(-c2ccc(C(=O)O)cc2)o1	28.6*
Nc1cc(=O)n(Cc2ccccc2)c(=O)n1-c1ccccc1	96.0
O=C(CCCn1c(=O)c2cccn2c2ccccc21)NC1CCCC1	90.5
Oc1ccc(Cl)cc1	102.8
O=C1/C(=C/C=C/c2ccccc2)SC(=S)N1c1cccc(F)c1	99.7
CCc1ccc(NC(=O)CN2C(=O)CCc3ccccc32)cc1	98.9
O=CN1CCN(CC(O)Cn2c3ccccc3c3ccccc32)CC1 (stereo not given)	99.7
CCOC(=O)c1cnc2ccc(C(=O)OC)cc2c1NCCN(C)C	51.5*
CCOc1ccc(-c2nc3ccc(Br)cc3c(C(=O)O)c2C)cc1	101.1
CC1=NN2C(=N)/C(=C/c3cn(CCOc4c(C)cccc4C)c4ccccc34)C(=O)N=C2S1	100.6
COc1ccc(-c2cc3nc(C)c(CCC(=O)Nc4ccccc4C(N)=O)c(C)n3n2)c(OC)c1	104.7
O=C(O)c1oc2ccc(Br)cc2c1-n1cccc1	66.6*
Cn1c(C(=O)NC2CC2)cc2c(=O)n(C)c3ccccc3c21	77.3
CC(=O)N(CCc1ccc(C)[n+]([O-])c1)c1ccccc1	100.0
CC(=O)Nc1ccc(C(=O)OCC(=O)Nc2ccc3ccccc3c2)cc1	74.0
CCSC1=NC(C)(C)C=C(C)N1	117.8
CCOc1cc(CNc2ccc(N3CCOCC3)cc2)ccc1OCc1ccccc1	101.2
CC(=O)/C(C#N)=C(\N=C\N(C)C)SCc1c(Cl)cccc1Cl	102.2
N=C(N)SCC1CN=C(N2CCCC2)S1 (stereo not given)	100.4
Cc1ccc(N2CCN(c3ccc(C)cc3)C23C(=O)c2ccccc2C3=O)cc1	100.1
COC(=O)C12CCCC(C(=O)O)(CCC1)C2	100.2
COc1ccccc1OCCn1cc(/C=C2/SC(=S)NC2=O)c2ccccc21	100.0
SMILES	VACV E9 pol inh
CCCC[C@@H](C=O)NC(=O)[C@H](CC(C)C)NC(=O)[C@H](CC(C)C)NC(C)=O	98.7
Nc1c(C(=O)Nc2ccccc2)sc2sc(C(=O)Nc3ccccc3)c(N)c12	100.7
CCN1C(=O)C(C(O)c2cc(OC)ccc2OC)SC1=Nc1ccc(C(=O)OC)cc1 (stereo not given)	99.8
O=C(O)COc1ccc2c(c1)oc(=O)c1ccccc12	89.9*
Fc1ccc2nc(Nc3nc4ccc(F)cc4s3)sc2c1	95.5
OCCN=c1cc(-c2ccccc2)oc2ccc(Cl)cc12	41.3*
Cc1nc(N=C(N)N)nc2ccccc12	81.2
O=C(OCC1CCCN2CCCCC12)c1cc2ccccc2oc1=O (stereo not given)	83.8
Cc1cccc2nc(CSC(=S)NCC3CCCO3)cn12 (stereo not given)	110.3
Cc1ccc(NC(=O)CSc2nc(-c3ccc4c(c3)OCO4)cn2-c2cccc(Cl)c2)cc1C	101.0
CC[C@H](C)[C@H](N)C(=O)N[C@@H](CC(N)=O)C(=O)N[C@@H](CC(C)C)C(=O)N[C@@H](CCCCN)C(=O)N[C@@H](C)C(=O)N[C@@H](CC(C)C)C(=O)N[C@@H](C)C(=O)N[C@@H](C)C(=O)N[C@@H](CC(C)C)C(=O)N[C@@H](C)C(=O)N[C@@H](CCCN)C(=O)N[C@@H](C)C(=O)N[C@@H](CC(C)C)C(=O)N[C@@H](CC(C)C)C(N)=O	45.2*
O=c1c2ccccc2nc(SCc2c(F)cccc2F)n1Cc1ccccc1	76.3*
